In the library only some 3.9% were active in any assay of this set; here they are far more common.
Rtt109 HAT inh: inhibitors of Candida albicans Rtt109/Vps75 histone acetyltransferase | Q5AAJ8 | purified Rtt109/Vps75, ThioGlo CoA-SH fluorescence, 4 h | inhibition, % at 34.9 µM | 330,000 compounds, 0.16% hits | AID 540336;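 active means inhibition of at least 50% in every replicate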
Target sequence (Q5AAJ8 whole entry, looked up): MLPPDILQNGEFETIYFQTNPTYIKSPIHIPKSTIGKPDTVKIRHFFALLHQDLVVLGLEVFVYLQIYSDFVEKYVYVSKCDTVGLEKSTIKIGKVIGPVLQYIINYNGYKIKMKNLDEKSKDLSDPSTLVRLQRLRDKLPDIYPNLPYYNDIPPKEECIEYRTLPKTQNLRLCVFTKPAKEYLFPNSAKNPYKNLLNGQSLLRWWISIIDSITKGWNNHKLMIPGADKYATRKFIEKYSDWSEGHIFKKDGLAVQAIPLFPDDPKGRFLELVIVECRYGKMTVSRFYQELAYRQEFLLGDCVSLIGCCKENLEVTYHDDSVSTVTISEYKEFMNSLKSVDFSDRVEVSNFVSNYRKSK
WT yeast gro inh: growth inhibition of WT yeast, mitochondrial fusion screen. AID 1362. inhibition, % at 10 µM. mitochondrial fusion phenotypic screen, WT strain. 190,000 compounds, 2.1% hits; in the data active means inhibition above about 58%; tested in S. cerevisiae
SKKanGAS inh: inhibitors of SKKanGAS S. pyogenes growth in kanamycin (SK-promoter or general growth effect); BacTiter-Glo, 6 h; 300,000 compounds, 1.3% hits; inhibition, % at 7.5 µM;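 active means mean replicate score, as percent of positive control median, at least 50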;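 further: strain carries kanamycin resistance gene driven by streptokinase promoter and grows in 40 µg/ml kanamycin; loss of luminescence reflects streptokinase promoter inhibition or plain growth inhibition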
Platelet DG rel: modulates dense granule release in human platelets; AID 1663; 300,000 compounds, 0.22% hits; inhibition, %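 (compounds screened at 7.5 µM in platelet-rich plasma)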; human platelet-rich plasma, SFLLRN dense granule ATP release, luminescence;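 active means mean replicate score, as percent of positive control, at or above 50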
TPT1 inh: inhibitors of Candida albicans tRNA 2'-phosphotransferase TPT1; recombinant caTPT1, FP RNA substrate dephosphorylation; inhibition, % at 5 µM; 300,000 compounds, 0.81% hits;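 active means inhibition above the mean of all tested compounds plus 3 SD, set per screening campaign, cut at about 24% in these data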
PHOSPHO1 inh: PHOSPHO1 (human) inhibition; AID 1565; inhibition, % at 13.3 µM; Q8TCT1; recombinant PHOSPHO1, absorbance phosphatase assay; 290,000 compounds, 1.1% hits; in the data active means inhibition above about 60%
Target sequence (Q8TCT1 whole entry, looked up): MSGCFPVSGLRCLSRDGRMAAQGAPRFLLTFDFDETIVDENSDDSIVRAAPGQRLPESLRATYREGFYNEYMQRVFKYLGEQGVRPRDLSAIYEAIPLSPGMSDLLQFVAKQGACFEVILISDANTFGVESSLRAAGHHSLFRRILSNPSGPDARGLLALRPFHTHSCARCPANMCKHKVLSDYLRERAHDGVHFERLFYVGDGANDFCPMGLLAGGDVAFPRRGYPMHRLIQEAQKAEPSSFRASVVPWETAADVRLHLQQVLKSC
Numbers stand for hits.

Results for O=C(Cn1c(NCCCCl)nc2ccccc21)c1ccccc1 ?
Rtt109 HAT inh: inactive

How did Cc1cccc(NC(=O)CSc2ncnc3nc[nH]c23)c1C do in these assays?
Rtt109 HAT inh: inactive; WT yeast gro inh: inactive; SKKanGAS inh: inactive; Platelet DG rel: inactive; TPT1 inh: inactive; PHOSPHO1 inh: 99

What do the screens show for `NNc1nc(-c2ccccc2)cc(-c2ccccc2)n1`?
Rtt109 HAT inh: inactive; WT yeast gro inh: 70; SKKanGAS inh: inactive; Platelet DG rel: inactive; TPT1 inh: inactive; PHOSPHO1 inh: inactive

What do the screens show for `Cc1nc(NCCc2ccccc2)c2nnn(Cc3ccccc3)c2n1`?
Rtt109 HAT inh: inactive; SKKanGAS inh: inactive; Platelet DG rel: inactive; TPT1 inh: inactive; PHOSPHO1 inh: inactive

How did O=c1[nH]c(C(Cl)Cl)nc2sc3c(c12)CCN(Cc1ccccc1)C3 do in these assays?
Rtt109 HAT inh: inactive; WT yeast gro inh: inactive; SKKanGAS inh: inactive; Platelet DG rel: inactive; TPT1 inh: inactive; PHOSPHO1 inh: inactive

What do the screens show for `CC1CCCCC1n1c(=S)[nH]c2ccccc2c1=O` (centres undefined)?
Rtt109 HAT inh: inactive; WT yeast gro inh: 76; SKKanGAS inh: inactive; Platelet DG rel: inactive; TPT1 inh: inactive; PHOSPHO1 inh: inactive

How did Cc1ccccc1-c1cccc([C@@H]2C[C@H]3[C@H](CON3C)CN2C(=O)CCc2ccccc2)c1 do in these assays?
Rtt109 HAT inh: inactive

Results for CCC(=O)Nc1nc2ccc3sc(C)nc3c2s1 ?
Rtt109 HAT inh: inactive; WT yeast gro inh: inactive; SKKanGAS inh: inactive; Platelet DG rel: inactive; TPT1 inh: inactive; PHOSPHO1 inh: 64.3

How did COc1cc(SC)ccc1C(=O)Nc1cccc(S(=O)(=O)NC2=NCCC2)c1 do in these assays?
Rtt109 HAT inh: inactive

Results for COc1ccc(CCNC(=O)C(C)Sc2ccccc2)cc1OC (centres undefined) ?
Rtt109 HAT inh: inactive; WT yeast gro inh: inactive; SKKanGAS inh: inactive; Platelet DG rel: inactive; TPT1 inh: inactive; PHOSPHO1 inh: 60.5

Results for COc1ccc(C2N(Cc3ccccc3)CCN2Cc2ccccc2)cc1[N+](=O)[O-] ?
Rtt109 HAT inh: inactive; WT yeast gro inh: inactive; SKKanGAS inh: inactive; Platelet DG rel: inactive; TPT1 inh: inactive; PHOSPHO1 inh: 60.0

How did S=c1[nH]nc(-c2cc3ccccc3o2)n1Cc1ccccc1 do in these assays?
Rtt109 HAT inh: inactive; WT yeast gro inh: 65; SKKanGAS inh: inactive; Platelet DG rel: inactive; TPT1 inh: inactive; PHOSPHO1 inh: inactive

How did CCCn1c(=O)c(C(=O)NNC(=O)c2ccc(Cl)cc2Cl)c(O)c2ccccc21 do in these assays?
Rtt109 HAT inh: inactive; SKKanGAS inh: 70; Platelet DG rel: inactive; TPT1 inh: inactive; PHOSPHO1 inh: inactive

How did COc1ccc(N2C(=O)[C@@H]3[C@H](C2=O)[C@H]2c4ccccc4C=CN2[C@@H]3C(=O)Nc2ccccc2)cc1 do in these assays?
Rtt109 HAT inh: inactive; WT yeast gro inh: inactive; TPT1 inh: 102.3; PHOSPHO1 inh: inactive

What do the screens show for `CC(C)[C@H](NC(=O)c1cccc(S(=O)(=O)N2CCOCC2)c1)C(=O)OCC(=O)Nc1cccc(Br)c1`?
Rtt109 HAT inh: inactive

How did Cn1cnc2c(cnn2C)c1=O do in these assays?
Rtt109 HAT inh: inactive

How did COc1cc2oc3ccc(C#Cc4ccc(N)cc4)cc3c(=O)c2cc1OC do in these assays?
Rtt109 HAT inh: inactive; SKKanGAS inh: 78; Platelet DG rel: inactive; TPT1 inh: inactive

How did CN(C(=O)COC(=O)CCC(=O)c1ccc(Cl)cc1)c1c(N)n(Cc2ccccc2)c(=O)[nH]c1=O do in these assays?
Rtt109 HAT inh: inactive; SKKanGAS inh: inactive; Platelet DG rel: inactive; TPT1 inh: inactive

Results for Cc1ccc(-n2c(Cn3nc(C(F)F)cc3C(F)F)n[nH]c2=S)cc1 ?
Rtt109 HAT inh: inactive; WT yeast gro inh: inactive; SKKanGAS inh: inactive; Platelet DG rel: inactive; TPT1 inh: inactive; PHOSPHO1 inh: 100

What do the screens show for `CCOc1ccccc1NC(=O)CSc1nnc(-c2cccnc2)o1`?
Rtt109 HAT inh: inactive; SKKanGAS inh: inactive; Platelet DG rel: inactive; TPT1 inh: inactive

How did C[C@H]1CN([C@@H](C)CO)C(=O)c2cccc(NS(=O)(=O)c3ccc(F)cc3)c2O[C@H]1CN(C)S(=O)(=O)c1cn(C)cn1 do in these assays?
Rtt109 HAT inh: inactive

What do the screens show for `COc1ccc(N(Cc2cc(=O)[nH]c3ccccc23)C(C)=O)cc1`?
Rtt109 HAT inh: inactive; SKKanGAS inh: inactive; Platelet DG rel: inactive; TPT1 inh: inactive

Results for C/C(=N\O)c1ccc2c3c([nH]c2c1)CCCC3 ?
Rtt109 HAT inh: inactive; WT yeast gro inh: 73.8; SKKanGAS inh: inactive; Platelet DG rel: inactive; TPT1 inh: inactive; PHOSPHO1 inh: inactive

Results for C=CCSc1nnc(NC(=O)C2CC(=O)N(c3ccc4c(c3)OCCO4)C2)s1 (centres undefined) ?
Rtt109 HAT inh: inactive

Results for COC(C(=O)Nc1ccc(F)cc1F)c1ccccc1 (centres undefined) ?
Rtt109 HAT inh: inactive; WT yeast gro inh: inactive; SKKanGAS inh: inactive; Platelet DG rel: inactive; TPT1 inh: inactive; PHOSPHO1 inh: inactive

Results for O=C(CN1C(=O)C2CCCCC2C1=O)Nc1nc(-c2ccccn2)cs1 (centres undefined) ?
Rtt109 HAT inh: inactive; WT yeast gro inh: inactive; SKKanGAS inh: inactive; Platelet DG rel: inactive; TPT1 inh: inactive; PHOSPHO1 inh: 70.9

How did C[C@@H](C(=O)Nc1nc(-c2ccccn2)cs1)N1C(=O)C2CCCCC2C1=O (some centres undefined) do in these assays?
Rtt109 HAT inh: inactive; WT yeast gro inh: inactive; SKKanGAS inh: inactive; Platelet DG rel: inactive; TPT1 inh: inactive; PHOSPHO1 inh: 69.6

What do the screens show for `CC(=O)c1ccc(N2CCN(c3ccccc3O)CC2)c([N+](=O)[O-])c1`?
Rtt109 HAT inh: inactive; SKKanGAS inh: inactive; Platelet DG rel: inactive; TPT1 inh: inactive; PHOSPHO1 inh: inactive

Results for CC(=O)c1cccc(OCC(=O)Nc2ccccc2N2CCOCC2)c1 ?
Rtt109 HAT inh: inactive

What do the screens show for `Cc1ccc(C)n1-c1ccccc1N1CCCCC1`?
Rtt109 HAT inh: inactive; WT yeast gro inh: inactive; SKKanGAS inh: inactive; Platelet DG rel: inactive; TPT1 inh: inactive; PHOSPHO1 inh: 63

How did O=[N+]([O-])c1ccccc1N/N=C/c1cccc(O)c1O do in these assays?
Rtt109 HAT inh: inactive; SKKanGAS inh: inactive; Platelet DG rel: inactive; TPT1 inh: inactive; PHOSPHO1 inh: inactive

How did COc1ccc(Cl)cc1NC(=O)CN(C)C(=O)c1ccc(-n2nc(C)cc2C)cc1 do in these assays?
Rtt109 HAT inh: inactive

What do the screens show for `Cc1cc2nc(N3C(=O)CNC3=S)sc2cc1C`?
Rtt109 HAT inh: inactive; WT yeast gro inh: inactive; SKKanGAS inh: 85.3; Platelet DG rel: inactive; TPT1 inh: inactive; PHOSPHO1 inh: inactive

How did Cc1ccc(SC(C)C(=O)Nc2cccnc2)cc1 (centres undefined) do in these assays?
Rtt109 HAT inh: inactive; WT yeast gro inh: inactive; SKKanGAS inh: inactive; Platelet DG rel: inactive; TPT1 inh: inactive; PHOSPHO1 inh: 60.1
